According to PubChem BioAssay AID1159580 (chemical genetic matrix, 2015):
Where “and” joins values, the source holds several entries; their conditions need not be identical. Equal values may be shown once. About 2,000 (36%) of roughly 5,500 compounds were called active. Not shown: some 18% with an inconclusive outcome. Rule as the data show it: active = normalized growth mostly below about 0.91 (no sharp cut-off); inconclusive = no clear call, values can overlap the other calls; inactive = mostly above about 0.92. Some of the results follow.

Assay: chemical genetic growth profiling, strain panel (AID 1159580);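 also: tested at 20 µM; growth read once vehicle control cultures reached saturation at 30 °C; 1 = growth at the plate median or of vehicle wells; lower values mean less growth of the strain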
Conditions: growth OD

Measured: normalized growth

NS(=O)(=O)c1cc2c(cc1Cl)NC(C1CC3C=CC1C3)NS2(=O)=O (stereo unspecified)
inactive: S. cerevisiae deletion strains, locus YJR075W, strain HOC1, hits give low values 1.02 and 1.01 | S. cerevisiae deletion strains, locus YKL009W, strain mrt4, hits give low values 0.979 | S. cerevisiae deletion strains, locus YKL068W, hits give low values 0.995 | S. cerevisiae deletion strains, locus YKL085W, strain MDH1 (second series), hits give low values 0.946 | S. cerevisiae deletion strains, locus YKL085W, strain MDH1, hits give low values 0.946 | S. cerevisiae deletion strains, locus YKL160W, strain elf1, hits give low values 1.01 | S. cerevisiae deletion strains, locus YKL190W, strain CNB1, hits give low values 0.991 | S. cerevisiae deletion strains, locus YKR001C, strain vps1, hits give low values 0.997 | S. cerevisiae deletion strains, locus YKR026C, strain gcn3, hits give low values 0.976 | S. cerevisiae deletion strains, locus YKR091W, strain srl3, hits give low values 0.989 | S. cerevisiae deletion strains, locus YLL001W, strain dnm1, hits give low values 0.987 | S. cerevisiae deletion strains, locus YLL026W, hits give low values 0.988 | S. cerevisiae deletion strains, locus YLL041C, strain sdh2, hits give low values 0.997 | S. cerevisiae deletion strains, locus YLR027C, strain aat2, hits give low values 0.995 | S. cerevisiae deletion strains, locus YLR039C, strain RIC1, hits give low values 0.981 | S. cerevisiae deletion strains, locus YLR058C, strain SHM2, hits give low values 0.979 | S. cerevisiae deletion strains, locus YLR102C, strain apc9, hits give low values 0.984 | S. cerevisiae deletion strains, locus YLR113W, strain HOG1, hits give low values 1.07 | S. cerevisiae deletion strains, locus YLR221C, strain rsa3, hits give low values 1 | S. cerevisiae deletion strains, locus YLR258W, strain gsy2, hits give low values 0.98 | S. cerevisiae deletion strains, locus YLR262C, strain YPT6 (second series), hits give low values 0.999 | S. cerevisiae deletion strains, locus YLR262C, strain YPT6, hits give low values 0.962 | S. cerevisiae deletion strains, locus YLR268W, strain sec22, hits give low values 0.973 | S. cerevisiae deletion strains, locus YLR320W, strain mms22, hits give low values 0.99 | S. cerevisiae deletion strains, locus YLR330W, strain CHS5, hits give low values 0.989 | S. cerevisiae deletion strains, locus YLR342W, strain FKS1 (second series), hits give low values 1.1 | S. cerevisiae deletion strains, locus YLR342W, strain FKS1, hits give low values 0.995 | S. cerevisiae deletion strains, locus YLR357W, strain rsc2, hits give low values 0.984 | S. cerevisiae deletion strains, locus YLR370C, strain arc18, hits give low values 0.992 | S. cerevisiae deletion strains, locus YLR371W, strain rom2, hits give low values 0.995 | S. cerevisiae deletion strains, locus YLR384C, strain iki3, hits give low values 0.993 | S. cerevisiae deletion strains, locus YLR418C, strain cdc73, hits give low values 0.961 | S. cerevisiae deletion strains, locus YML016C, strain PPZ1, hits give low values 0.998 | S. cerevisiae deletion strains, locus YML032C, strain rad52, hits give low values 1.02 | S. cerevisiae deletion strains, locus YML120C, strain ndi1, hits give low values 1 | S. cerevisiae deletion strains, locus YML124C, strain tub3, hits give low values 1 | S. cerevisiae deletion strains, locus YMR058W, strain fet3, hits give low values 0.996 | S. cerevisiae deletion strains, locus YMR078C, strain ctf18, hits give low values 0.986 | S. cerevisiae deletion strains, locus YMR125W, strain sto1, hits give low values 0.973 | S. cerevisiae deletion strains, locus YMR129W, hits give low values 0.981 | S. cerevisiae deletion strains, locus YMR205C, strain PFK2, hits give low values 0.951 | S. cerevisiae deletion strains, locus YMR223W, strain ubp8, hits give low values 1.05 | S. cerevisiae deletion strains, locus YMR231W, strain pep5, hits give low values 0.992 | S. cerevisiae deletion strains, locus YMR263W, strain SAP30, hits give low values 0.988 | S. cerevisiae deletion strains, locus YMR307W, strain GAS1, hits give low values 1.06 and 1 | S. cerevisiae deletion strains, locus YNL067W, strain RPL9B, hits give low values 1 | S. cerevisiae deletion strains, locus YNL071W, strain lat1, hits give low values 0.986 | S. cerevisiae deletion strains, locus YNL128W, strain TEP1, hits give low values 0.94 | S. cerevisiae deletion strains, locus YNL153C, strain GIM3, hits give low values 0.981 | S. cerevisiae deletion strains, locus YNL175C, strain NOP13, hits give low values 0.978 | S. cerevisiae deletion strains, locus YNL183C, strain NPR1, hits give low values 0.978 | S. cerevisiae deletion strains, locus YNL197C, strain WHI3, hits give low values 0.982 | S. cerevisiae deletion strains, locus YNL209W, strain ssb2, hits give low values 1 | S. cerevisiae deletion strains, locus YNL224C, strain SQS1, hits give low values 0.992 | S. cerevisiae deletion strains, locus YNL233W, strain BNI4, hits give low values 1 | S. cerevisiae deletion strains, locus YNL248C, strain rpa49, hits give low values 0.999 | S. cerevisiae deletion strains, locus YNL250W, strain rad50, hits give low values 0.999 | S. cerevisiae deletion strains, locus YNL271C, strain bni1, hits give low values 1 | S. cerevisiae deletion strains, locus YNL298W, strain CLA4, hits give low values 0.988 | S. cerevisiae deletion strains, locus YNL307C, strain MCK1, hits give low values 1.02 | S. cerevisiae deletion strains, locus YNL322C, strain KRE1 (second series), hits give low values 1 | S. cerevisiae deletion strains, locus YNL322C, strain KRE1, hits give low values 0.988 | S. cerevisiae deletion strains, locus YNR049C, strain mso1, hits give low values 0.989 | S. cerevisiae deletion strains, locus YNR052C, strain pop2, hits give low values 0.987 | S. cerevisiae deletion strains, locus YOL006C, strain TOP1, hits give low values 1.02 | S. cerevisiae deletion strains, locus YOL012C, strain htz1 1.21 | S. cerevisiae deletion strains, locus YOL147C, strain pex11, hits give low values 0.993 | S. cerevisiae deletion strains, locus YOR001W, strain rrp6, hits give low values 0.997 | S. cerevisiae deletion strains, locus YOR061W, strain CKA2, hits give low values 0.959 | S. cerevisiae deletion strains, locus YOR069W, strain VPS5, hits give low values 0.995 | S. cerevisiae deletion strains, locus YOR070C, strain gyp1, hits give low values 0.993 | S. cerevisiae deletion strains, locus YOR080W, strain dia2, hits give low values 0.993 | S. cerevisiae deletion strains, locus YOR083W, strain WHI5 (second series), hits give low values 0.989 | S. cerevisiae deletion strains, locus YOR083W, strain WHI5, hits give low values 1 | S. cerevisiae deletion strains, locus YOR106W, strain vam3, hits give low values 1 | S. cerevisiae deletion strains, locus YOR136W, strain idh2, hits give low values 0.998 | S. cerevisiae deletion strains, locus YOR144C, strain elg1, hits give low values 0.991 | S. cerevisiae deletion strains, locus YOR184W, strain ser1, hits give low values 1.06 | S. cerevisiae deletion strains, locus YOR231W, strain MKK1, hits give low values 1.06 | S. cerevisiae deletion strains, locus YOR265W, strain rbl2, hits give low values 0.999 | S. cerevisiae deletion strains, locus YOR270C, strain vph1, hits give low values 0.984 | S. cerevisiae deletion strains, locus YOR290C, strain snf2, hits give low values 1.01 | S. cerevisiae deletion strains, locus YOR316C, strain cot1, hits give low values 0.98 | S. cerevisiae deletion strains, locus YPL051W, strain arl3, hits give low values 0.997 | S. cerevisiae deletion strains, locus YPL055C, strain LGE1, hits give low values 0.977 | S. cerevisiae deletion strains, locus YPL078C, strain atp4, hits give low values 0.998 | S. cerevisiae deletion strains, locus YPL106C, strain sse1, hits give low values 0.96 | S. cerevisiae deletion strains, locus YPL240C, strain hsp82, hits give low values 0.982 | S. cerevisiae deletion strains, locus YPL241C, strain CIN2, hits give low values 0.981 and 0.988 | S. cerevisiae deletion strains, locus YPL256C, strain CLN2, hits give low values 1.04 | S. cerevisiae deletion strains, locus YPR119W, strain clb2, hits give low values 0.996 | S. cerevisiae deletion strains, locus YPR141C, strain kar3, hits give low values 0.979 | S. cerevisiae deletion strains, locus YPR163C, strain tif3, hits give low values 0.997 | S. cerevisiae deletion strains, locus YPR167C, strain met16, hits give low values 0.977 | S. cerevisiae deletion strains, strain wtn01, hits give low values 0.969 | S. cerevisiae strains, strain wild type, hits give low values 0.998
